# System: HepG2
# Experiment: GSK_TCMDC: Percent inhibition of human HepG2 cell line. Test compounds present at 10uM.
# Format: functional
row,Structure (SMILES),Inhibition [%]
1,O=C(Nc1ccccc1)Nc1cccc(-c2nn3c(OCCN4CCCC4)cccc3c2-c2ccncc2)c1,30
2,COc1ccc2ncc(F)c([C@H](O)CN3CCC(NCc4ccc5c(c4)NC(=O)CO5)CC3)c2c1.Cl,16
3,CS(=O)(=O)CCNCc1nc(-c2ccc3ncnc(Nc4ccc(OCc5cccc(F)c5)c(Cl)c4)c3c2)cs1.Cl,8
4,Cc1ccc(-n2c(Cc3cccc4ccccc34)nnc2SCCC#N)c(C)c1,0
5,Cc1cc(N[C@@H](Cc2ccccc2)C(=O)NC2CCCC2)nc(NCCOc2ccccc2)n1.O=C(O)C(F)(F)F,40
6,O=C(NC1CC1)c1cnc(N2CCC(COc3cccc(F)c3)CC2)c(Cl)c1,1
7,C=C[C@]1(C)C[C@@H](OC(=O)c2cncn(COC)c2=O)[C@]2(C)[C@H](C)CC[C@]3(CCC(=O)[C@H]32)[C@@H](C)[C@@H]1O,0
8,O=C(Nc1cccc(CN2CCCN(Cc3ccc4c(c3)OCO4)CC2)c1)c1ccc2ccccc2c1.O=C(O)C(F)(F)F,7
9,Cc1cnc(NCC2CCCCC2)nc1N[C@@H](CC(C)C)C(=O)Nc1ccccc1.O=C(O)C(F)(F)F,12
10,COc1cc(CCNc2nc(NCc3cccc4ccccc34)nc(N3CCC(N)CC3)n2)ccc1O.O=C(O)C(F)(F)F,16
11,CCCCC(N)COc1cccc2c(-c3ccncc3)c(-c3cccc(NC(=O)Nc4ccccc4)c3)nn12 (stereo not given),13
12,COc1ccc(CN(C)CC(O)COc2ccc(NC(=O)c3cccc4c(=O)c5cccc(OC)c5[nH]c34)cc2)cc1OC (stereo not given),72
13,CCCN(Cc1ccc(OCC)cc1)Cc1cc(=O)c2cc(Cl)ccc2[nH]1,47
14,COc1ccc(CNCc2ccc(-c3ccc(-c4nc5cc(C(F)(F)F)ccc5[nH]4)s3)cc2)cc1.O=C(O)C(F)(F)F,38
15,CN1CCC(C(=O)N(Cc2ccc(-c3ccc(CNCCc4ccc(S(C)(=O)=O)cc4)cn3)cc2)C2Cc3ccccc3C2)CC1.O=C(O)C(F)(F)F,21
16,Oc1cccc(-c2cnc3ccc(NCc4ccc(F)cc4)nn23)c1,0
17,CN(C)/C(=N/C(=N)NCc1ccc(Cl)c(Cl)c1)NCCCCCCN/C(=N\C(=N)NCc1ccc(Cl)c(Cl)c1)N(C)C,20
18,CC(=O)Nc1nc(C(=O)Nc2ccc(-c3ccc(-c4nc5cc(F)ccc5[nH]4)cc3)cc2)cs1,17
19,COc1ccc(CCNC(=O)c2cc(C)ccc2O)cc1-c1ccc(C(C)(C)C)cc1,1
20,CNCc1ccc2nc(-c3coc(Cc4cc(Cl)ccc4OCC(C)C)n3)[nH]c2c1.Cl,34

row,Structure (SMILES),Inhibition [%]
1,O=C1C(c2ccccc2)=C(Nc2ccc(Cl)cc2)c2ccccc21,5
2,CC(C)(C)SCC(O)Cn1c2ccc(Br)cc2c2cc(Br)ccc21 (stereo not given),4
3,COc1ccc(CN(C)CCCCc2ccc(NC(=O)COc3cccc4sc5ccccc5c(=O)c34)cc2)cc1OC.O=C(O)C(=O)O,26
4,Clc1ccc2nnc(-c3c(Cl)cccc3Cl)n2n1,29
5,Cc1cc(=O)c(-c2ccc(Oc3ccc(Cl)cc3Cl)cc2)c(C)[nH]1,0
6,O=C(Nc1ccsc1)Nc1cccc(-c2cccc(-c3nc4cc(C(F)(F)F)ccc4[nH]3)c2)c1,76
7,CCCCN(Cc1cc(Cl)c(OCC)c(OC)c1)c1ccc(C(O)(C(F)(F)F)C(F)(F)F)cc1.O=C(O)C(F)(F)F,5
8,CC(C)CN1CCCN(Cc2cccc(NC(=O)c3ccc(-c4ccccc4)cc3)c2)CC1.O=C(O)C(F)(F)F,30
9,COc1ccccc1N1CCN(CCCCNC(=O)c2ccc(NC(=O)c3ccc4ccccc4c3)cc2)CC1,16
10,Cc1ccccc1C1CCN(C2CCC(NC(=O)/C=C/c3cc(F)cc(F)c3)CC2)CC1 (stereo not given),53
11,CN1CCN(c2ccnc3ccc(NC(=O)Nc4ccc(-c5ccccc5)cc4)cc23)CC1,0
12,CCN(CC)CCN(Cc1ccc(-c2ccc(C(F)(F)F)cc2)cc1)C(=O)Cn1c(CCc2ccc(F)cc2)nc(=O)c2sccc21.O=C(O)C(O)C(O)C(=O)O,100
13,COc1ccc(CN(C)CCCc2ccc(NC(=O)Cc3ccc4nc(-c5ccccc5)ccc4c3)cc2)cc1OC,10
14,CCC(C)NC(=O)Nc1ccc(-c2cccc(-c3nc4cc(C(F)(F)F)ccc4[nH]3)c2)cc1 (stereo not given),45
15,Cc1[nH]c2c(C)cccc2c1C1CCN(CCC2CCN(C(=O)/C=C/c3ccc(Cl)c(Cl)c3)CC2)CC1,67
16,COc1ccc2c(-c3ccccc3)noc2c1,0
17,Clc1ccc2c(N3CCCNCC3)ccnc2c1,11
18,Cc1cc(C=C(P(=O)(OC(C)C)OC(C)C)P(=O)(OC(C)C)OC(C)C)c2ccccc2c1O,15
19,Cc1cnc(C(=O)Nc2ccc(-c3cccc(-c4nc5ccccc5[nH]4)c3)cc2)cn1,77
20,CS(=O)(=O)Cc1ccc(Nc2nccc(-c3c(-c4cccc(NC(=O)c5c(F)cccc5F)c4)nn4ncccc34)n2)cc1,86
